Hits are enriched below; roughly 0.81% of the tested compounds scored in any of these assays.
TRHR agonist = qHTS for Small Molecule Agonists and Allosteric Enhancers of Human TRH Receptor: Primary Screen for Agonists | Thyrotropin-releasing hormone receptor (Homo sapiens), P34981 | TRHR cells, calcium flux fluo-8, FDSS agonist mode | activation, % at 2 µM | 360,000 tested, 0.18% active | AID 493084, 2011; in the data active = activation above about 30%; also: 0% is about no effect
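TRHR-expressing cells loaded with fluo-8 calcium dye; 23 nL library compound pin-transferred, kinetic FDSS fluorescence (Ex 480/Em 530) recorded about 180 s for agonist-induced calcium release, before a 10 nM TRH EC20 addition for potentiator mode.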
TRHR PAM = qHTS for Small Molecule Agonists and Allosteric Enhancers of Human TRH Receptor: Primary Screen for Enhancers. enhancement, % at 2 µM. AID 493056, 2011. TRHR cells, fluo-8 calcium fluorescence, EC20 TRH enhancement. 360,000 tested, 0.66% active. Thyrotropin-releasing hormone receptor (Homo sapiens), P34981; in the data active = enhancement above about 30%; also: 0% is about no effect
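TRHR-expressing cells loaded with fluo-8 calcium dye were read kinetically (ex 480/em 530) during compound addition, then stimulated with an EC20 of TRH (10 nM final). Enhancement of the Gq-mediated intracellular calcium response was scored.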
PTAP TSG101 blk = qHTS Assay for Iinhibitors of HIV-1 Budding by Blocking the Interaction of PTAP/TSG101; Fluorescence polarization, FITC-PTAP peptide / Tsg101 binding; Potency, µM (highest dose often 115 µM), inactives show at the top dose activity change, negative = inhibition, most hits filed as inhibitors; 340,000 tested, under 10 active; Tumor susceptibility gene 101 protein (Homo sapiens), Q99816; active = well fitted inhibition curve with a large enough effect in the main read-out, with a control signal flat, not every such curve was filed as active; inconclusive = small, poorly fitted or top-dose-only effect, or effect the other way, or a change in a side signal; inactive = no such curve, though single readings can be large or run the other way; also: potency is read from the fitted curve at half-maximal effect; % of control where 0% means no effect
Target sequence (Q99816 whole entry, looked up): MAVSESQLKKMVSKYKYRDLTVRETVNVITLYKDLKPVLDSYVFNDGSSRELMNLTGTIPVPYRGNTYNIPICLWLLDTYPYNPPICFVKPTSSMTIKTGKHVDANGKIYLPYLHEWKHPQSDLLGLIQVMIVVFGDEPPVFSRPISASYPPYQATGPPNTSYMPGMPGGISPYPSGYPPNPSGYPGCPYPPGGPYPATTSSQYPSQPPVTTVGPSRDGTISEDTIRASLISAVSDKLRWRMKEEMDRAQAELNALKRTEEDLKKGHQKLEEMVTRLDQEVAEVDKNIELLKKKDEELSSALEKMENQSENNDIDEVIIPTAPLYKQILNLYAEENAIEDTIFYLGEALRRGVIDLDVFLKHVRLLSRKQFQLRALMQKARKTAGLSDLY
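FP read-out: FITC-PTAP peptide, 50 nM final, binding Tsg101 binding domain, 10 uM final; 20 min, r.t.; 10 mM HEPES pH 7.5, 0.15 M NaCl, 0.01% Tween 20, 3 mM EDTA, 0.1 mM TCEP.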
TRPML1 blocker = qHTS for Inhibitors of the Human Mucolipin Transient Receptor Potential 1 (TRPML1). AID 624415, 2012. activity change, negative = inhibition, % (concentration not given with the values). Mucolipin-1 (Homo sapiens), Q9GZU1. TRPML1-inducible cells, Ca2+ dye fluorescence, FDSS; active compounds read low; inhibition of EC80 agonist-evoked calcium signal. 390,000 tested, 0.02% active; in the data active = activity change below about -50%; inconclusive = between about -30% and that limit;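 also: stimulus is agonist 54-4 at its EC80 concentration; % is scaled to controls: 0 for no effect and ±100 for the full control effect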
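Calcium fluorescence in TRPML1-DL cells induced overnight with Tet: a 110 s read after compound pin addition, then a 110 s antagonist read after challenge with 54-4 at 4 uM final (EC80).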
TRPML1 ag = qHTS for Agonists of the Human Mucolipin Transient Receptor Potential 1 (TRPML1); Mucolipin-1 (Homo sapiens), Q9GZU1; TRPML1-expressing cells, Ca2+ dye fluorescence, FDSS; activation, % (test concentration not listed); 410,000 tested, 0.12% active; AID 624414, 2012; in the data active = activation above about 50%; inconclusive = mostly about 30% to 49%; also: 0% is about no effect
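Cells: TRPML1-DL, 1X Tet inducer, ~16 h at 37 degrees C/5% CO2. Dye: ABD Ca8 no-wash + quencher, 45-90 min RT. Read: 10 s baseline, compound add, 110 s agonist phase; 54-4 EC80 (4uM final), 110 s antagonist phase.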
The depositor's hits bear a star; ? = inconclusive; . = not tested or not shown.

SMILES | TRHR agonist | TRHR PAM | PTAP TSG101 blk | TRPML1 blocker | TRPML1 ag
O=C(Cn1nc(C(=O)O)c2ccccc2c1=O)Nc1cc(Cl)ccc1-n1cncn1 | -1 | 37* | 0% | 3 | -1
COc1ccc(C2CC(c3ccco3)n3ncnc3N2)cc1 (configuration not stated) | 0 | 37* | -6% | -5 | 1
Cc1cc2[nH]c3c(=O)n(Cc4ccccc4F)ncc3c2s1 | 0 | -6 | . | . | .
O=C(C[n+]1ccc2ccccc2c1)c1ccc(F)cc1 | . | . | . | . | 0
Cc1ccc2nc(N(CCCN(C)C)C(=O)c3ccc4c(c3)CCCC4)sc2c1 | 0 | -2 | 0% | 3 | 0
Cc1ccccc1N=C1Nc2ccc(Cl)cc2N[C@]12C[C@H]1CCCC(=O)N3CC[C@@H](C2)[C@@H]13 | . | . | . | . | -1
C=C(c1nc2ccccc2s1)C1Cc2cccc3c2N(CCC3)C1 (configuration not stated) | . | . | . | . | -1
CCCCNc1ccc(/C=C2\C=Cc3ccccc32)cc1 | . | . | . | . | 0
COC(=O)c1cc2n(n1)CCN(Cc1ccccc1Cl)C2=O | 0 | 32* | 1% | -12 | 0
CN(N=O)c1ccc(/C=C2\C=Cc3ccccc32)cc1 | . | . | . | . | -1
C=C(NNC(C)=O)c1ccc(O)cc1 | . | . | . | . | 0
ONC(=Nc1ccccc1)c1ccc(Cl)cc1 | 0 | -2 | 1% | 4 | 1
COc1ccc(Cn2ccnc2SCC(=O)Nc2cccc(NC(C)=O)c2)cc1 | 0 | -4 | -1% | -15 | 0
CCOC(=O)c1ccc(NC(=S)NC(=O)c2cncc(Br)c2)cc1 | -1 | 8 | -4% | -6 | -1
O=C(CSc1nnc(NC(=O)c2cccc(F)c2)s1)NC1CC1 | 0 | -9 | 1% | 26 | 0
CCN(CC)c1ccc2c(c1)oc(=O)c1c(Cl)cc(=O)oc12 | 75* | -10 | ? | -13 | 69*
Cc1cccc(-n2ncc(C(=O)N3CCN(C4CCCCC4)CC3)c2C2CCN(C(=O)OC(C)(C)C)CC2)c1 | 5 | -8 | . | ? | 91*
Cc1ccccc1NS(=O)(=O)c1cc(C(=O)NCCC2=CCCCC2)ccc1Cl | -2 | 0 | -2% | 17 | 1
Cn1c(=O)n(C)c2cc([N+](=O)[O-])c(N3CCN(C(=O)c4cccc(Cl)c4)CC3)cc21 | 0 | 38* | -1% | 32 | 0
Cn1c2cc(Br)sc2c2cnn(Cc3ccccc3F)c(=O)c21 | -1 | -2 | . | . | .
COc1ccc(/C(C)=N\NC(=O)CSc2nnc(C)s2)cc1 | 0 | -3 | -2% | -11 | 1
COc1ccc(C(=O)Nc2nc3n(n2)C(c2ccc(Cl)cc2)C=C(c2ccccc2)N3)cc1OC (configuration not stated) | 30* | 7 | . | -1 | 14
NS(=O)(=O)c1ccc(CCNC(=O)C(=O)c2cn(CC(=O)N3CCOCC3)c3ccccc23)cc1 | 0 | 34* | -2% | -12 | -1
CCOC(=O)C1=NN(C(=O)c2ccc(C)cc2)C(O)(c2ccc(Cl)cc2)C1 (configuration not stated) | 49* | -2 | -4% | 10 | ?
O=C1/C(=C\c2c(NCCOCCO)nc3ccccn3c2=O)SC(=S)N1Cc1ccco1 | 33* | 1 | 28% | 14 | 22
SMILES | TRHR agonist | TRHR PAM | PTAP TSG101 blk | TRPML1 blocker | TRPML1 ag
CC(C)(C)C(=O)/C=c1\s/c(=C\c2ccc(-c3ccc([N+](=O)[O-])cc3)o2)c(=O)n1CC(=O)NC(N)=O | 215* | -28 | ? | -6 | ?
C1=Nc2ccccc2/C1=C/c1ccccc1 | . | . | . | . | 0
CC(C)(C)OC(=O)Cc1nnc(-c2nc3ccccc3[nH]2)s1 | 1 | 0 | . | . | .
CN(C)c1ccc(/C=N\Nc2ccc([N+](=O)[O-])cc2[N+](=O)[O-])cc1Br | . | . | . | . | 0
COc1cccc(C(c2sc3ncnn3c2O)N2CCN(C(=O)c3ccco3)CC2)c1 (configuration not stated) | -1 | 37* | 1% | 9 | 0
Cc1ccc(NC(=O)CS(=O)CC(=O)N2CCN(c3ccccc3)CC2)cc1 (configuration not stated) | 0 | 31* | 0% | 2 | -1
CCOC(=O)/C(C#N)=C/C=C1\C=Cc2ccccc2N1CC | 5 | -3 | 17% | 13 | 1
CCCCCCN1C=CC(=C/C=C(\C#N)C(=O)OCC)C=C1 | 165* | 31* | ? | -12 | 60*
COc1cc(C2CC(=O)OC3=C2C(=O)CC(C)(C)C3)cc(OC)c1OC (configuration not stated) | 0 | 33* | 0% | 6 | -1
COc1cccc(C(=O)NCCc2csc3nc(-c4ccccc4F)nn23)c1OC | 0 | 35* | . | 0 | 1
CC(NC(=O)c1noc2c1CCCCC2)c1ccccc1 (configuration not stated) | 2 | 30* | 1% | 26 | -1
CN1CCC/C1=C/C=C1\SC(=S)NC1=O | 48* | 10 | ? | -18 | 58*
Cc1ccc(CCNC(=O)CN(C)S(=O)(=O)c2ccc3c(c2)c(=O)n(C)c(=O)n3C)cc1 | 0 | 40* | 3% | 1 | -1
Cc1cc(C(=O)Nc2cnn(Cc3ccc(Cl)cc3Cl)c2)no1 | 0 | 7 | -12% | -11 | 1
N/C(=N\OC(=O)C12CC3CC(CC(C3)C1)C2)c1ccncc1 | 0 | -2 | 0% | 12 | 61*
CC(C)n1c(NCc2ccc(Cl)cc2)nc2ccccc21 | 0 | 40* | 0% | -1 | -1
CC(C)(C)n1ncc2c(=O)n(Cc3ccc([S+](=O)([O-])N4CCOCC4)cc3)cnc21 | . | . | . | -3 | 0
COc1ccc(CCNC(=O)c2cc(S(=O)(=O)N(C)C)ccc2N2CCCC2)cc1 | -1 | -14 | -2% | 2 | 14
CC(C)CCN1C(Nc2ccccc2)=NC[C@@H]1CC(C)C | 1 | -6 | -7% | 7 | -1
CCOC(=O)CSc1nc2ccccc2n1CC(=O)NC(C)(C)C | 1 | 30* | . | -7 | 1
CC(=O)c1cccc(NC(=O)CSc2nc3c(=O)n(C)c(=O)n(C)c3n2C)c1 | 0 | 34* | . | 9 | 1
O=C(NCc1ccccc1)c1nc[nH]c1C(=O)NCc1ccccc1 | 0 | 33* | -3% | 13 | 3
O=[N+]([O-])c1ccc(Nc2nc(NCCN3CCOCC3)nc(Nc3ccc(I)cc3)n2)cc1 | . | . | . | . | 0
COc1ccc2oc(C(=O)OCC(=O)N3C(C)CCCC3C)c(C)c2c1 (configuration not stated) | 0 | 33* | -2% | 49 | 1
